In the library only some 3.3% were active in any assay of this set; here they are far more common.
LDHA inh – LDHA (human) enzyme inhibition | P00338 | activity change, % (values are at about 110 or 230 µM) | 0.15% of 480,000 active | purified LDHA, NADH/diaphorase-resazurin fluorescence; stronger effect = lower value | AID 1347041; in the data active = activity change below about -30%; inconclusive = mostly about -25% to -30%;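 note: plate controls were DMSO wells for no effect and wells without enzyme for full effect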
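Human LDH5 (2 nM) was incubated with 0.06 mM NADH and 0.2 mM pyruvate for 5 min at room temperature in Tris pH 7.4. Remaining NADH was coupled through diaphorase/resazurin, and resorufin fluorescence was read at 0 and 20 min.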
PI5P4K alpha inh – PI5P4K alpha (human) kinase inhibition | P48426 | PI5P4Kalpha enzyme, ADP-Glo luminescence, 60 min; stronger effect = lower value | max response, % | 1.2% of 330,000 active | AID 652105; active = max response of -50% or lower; inconclusive = between -30% and -50%; inactive = -30% or higher; note: value at the top dose of about 77 µM; % is set by controls: 0 for no effect and ±100 for the full control effect
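Quantitative HTS of the MLSMR library against PI5P4Kalpha with substrate. ATP added last at 5 microM final; room temperature, 60 minutes. Remaining ATP depleted, ADP converted and read as luminescence.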
D3 antag – blocks the human D3 dopamine receptor. P35462. D3R cells, DiscoveRx beta-arrestin luminescence, antagonist mode; stronger effect = lower value. max response, negative = inhibition, %. 2.5% of 360,000 active. AID 652054; in the data active = max response below about -50%; inconclusive = no clear call, values can overlap the other calls; note: % is set by controls: 0 for no effect and ±100 for the full control effect
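Cells plated overnight at 1500 cells/well, then exposed to library compounds with dopamine controls for 90 minutes at 37 degrees C. DiscoveRx reagent added for 30–60 minutes at room temperature; luminescence read, quantitative HTS format.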
DRD3 agonist – agonists of human D3 dopamine receptor. P35462. D3R DiscoveRx beta-arrestin cells, luminescence, 90 min. max activation, %. 0.58% of 410,000 active; in the data active = max activation above about 30%; note: 0% is about no effect
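Agonist-mode cell screen: cells plated at 1500/well and incubated overnight at 37 °C, then exposed to library compounds for 90 min at 37 °C. Detection reagent was added for 30–60 min at room temperature, and luminescence was read.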
PI4K2A inh – inhibitors of human PI4K2A | purified PI4K2A, ADP-Glo luminescence, 1 h; stronger effect = lower value | 0.13% of 420,000 active | activity change, negative = inhibition, % at 76.9 µM | Q9BTU6; in the data active = activity change below about -50%; inconclusive = mostly about -30% to -49%;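 note: -100% = wells without enzyme as full effect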
Target sequence (Q9BTU6 whole entry, looked up): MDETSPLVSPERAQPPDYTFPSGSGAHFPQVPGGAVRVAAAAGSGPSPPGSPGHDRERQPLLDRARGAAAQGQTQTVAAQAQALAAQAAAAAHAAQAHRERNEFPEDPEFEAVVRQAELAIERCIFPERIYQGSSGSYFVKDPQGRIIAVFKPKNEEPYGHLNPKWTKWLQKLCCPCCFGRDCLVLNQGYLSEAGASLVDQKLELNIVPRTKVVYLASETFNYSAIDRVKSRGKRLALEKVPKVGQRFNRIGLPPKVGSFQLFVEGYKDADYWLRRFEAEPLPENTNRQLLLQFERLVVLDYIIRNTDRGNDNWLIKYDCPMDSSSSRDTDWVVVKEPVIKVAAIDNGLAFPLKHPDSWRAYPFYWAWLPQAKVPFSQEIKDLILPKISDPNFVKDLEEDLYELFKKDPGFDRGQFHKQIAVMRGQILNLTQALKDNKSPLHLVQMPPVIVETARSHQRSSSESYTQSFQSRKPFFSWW
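In this quantitative HTS, ADP production by PI4K2A was quantified luminescently after 1 h at ambient temperature; 100 microM adenosine served as plate-quality control.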
Active calls of the source: *; ? = inconclusive; nt = no result shown.

SMILES	LDHA inh	PI5P4K alpha inh	D3 antag	DRD3 agonist	PI4K2A inh
Cc1nonc1CN1CCN(C(C(=O)O)c2c[nH]c3cc(F)ccc23)CC1 (stereo not given)	1	nt	nt	nt	nt
CC[C@@]12C(=O)N(c3cccc(Cl)c3)C(=O)N1[C@H](c1cccc(C)c1)[C@@H]1C(=O)N(Cc3ccccc3)C(=O)[C@@H]12	-3	2	?	2	-2
CCNc1c(NC(=O)NC(C)C)c(=O)oc2ccccc12	-4	nt	nt	nt	nt
CCn1cc(C(=O)N[C@H](C(=O)NCCO)C(C)C)c(=O)c2cc3c(cc21)OCO3	6	-4	-15	51*	-3
C/C(=N/Nc1ccc(S(=O)(=O)Nc2ccc(C)cc2C)cc1[N+](=O)[O-])c1ccco1	-1	nt	nt	nt	nt
CC1=CC(C)(C(Cl)(Cl)Cl)C(C)=CC1=NO (stereo not given)	-5	2	-55*	-10	8
COc1ccccc1C(=O)Nc1ccc(OCC(=O)NCc2cccs2)cc1	-7	nt	nt	nt	nt
O=C(COC(=O)C1(c2ccc(Cl)cc2)CCCC1)c1ccc(Br)cc1	13	nt	nt	nt	nt
Cn1c(SCCN2CCCCC2)nnc1-c1ccccc1Br	?	-3	-63*	-4	4
COC(=O)c1ccc(CSc2nc3c(cnn3-c3ccc(C)cc3)c(=O)[nH]2)o1	-2	nt	20	35*	-2
Cc1oc(-c2ccccc2)nc1CC(=O)Nc1ccccc1C(C)(C)C	-4	nt	nt	nt	nt
CCc1nnc(NC(=O)c2ccc(S(=O)(=O)N(CC)Cc3ccccc3)cc2)o1	2	?	-99*	8	-3
Cc1ccsc1/C=N/NC(=O)c1c[nH]c2ccccc12	0	0	-51*	-1	3
CC1(C)CC(=O)C(C(C2=C(O)CC(C)(C)CC2=O)c2ccc(O)c([N+](=O)[O-])c2)=C(O)C1	-7	-68*	0	-6	-14
CCCCCC(C)NC(=O)CSc1nc2cc(S(=O)(=O)N(C)C)ccc2o1 (stereo not given)	5	nt	nt	nt	nt
Cc1ccc(C2CC2c2n[nH]c(=S)n2-c2ccc(C)cc2)cc1 (stereo not given)	-7	nt	-8	-25	-1
Cc1ccc2oc(=O)c3cnn(CC(=O)Nc4ccc(Br)cc4C)c3c2c1	-1	nt	nt	1	0
S=C(Nc1ccccn1)c1ccccn1	-2	-95*	?	-9	-14
Cc1onc(-c2ccccc2)c1-c1nnc(CN2CCN(CC(=O)N3CCCCCC3)CC2)o1	4	nt	nt	nt	nt
O=C(CN1CCN(c2ccccc2)CC1)Nc1nccs1	1	7	-13	2	6
CC(C)(C)OC(=O)N1CCC(NC(=O)c2nc[nH]c2C(=O)NCC(=O)OCc2ccccc2)CC1	4	2	95	69*	1
Cc1ccc2[nH]cc(CCNC(=O)/C=C/c3ccccc3C)c2c1	7	nt	nt	nt	nt
Oc1ccc(CN2CCN(c3ccccc3)CC2)c2cccnc12	15	nt	-100*	-26	17
CN(CCOc1ccccc1Cl)Cc1ccccc1	-6	16	-76*	5	-1
Cc1ccc(CNCc2ccccc2Cl)cc1	-3	1	-67*	-13	-3
SMILES	LDHA inh	PI5P4K alpha inh	D3 antag	DRD3 agonist	PI4K2A inh
c1ccc(CCCN2CCOCC2)cc1	-11	0	-7	-14	-7
O=C(NCCc1ccccc1)c1ncn[nH]1	-3	nt	-21	35*	9
O=c1oc2cc(OC/C(=N\O)c3ccccc3)ccc2c2c1CCC2	7	nt	nt	nt	nt
Cc1cc(OCCOCCNC(C)C)cc(C)c1Cl	-18	5	-58*	-12	6
CCOC(=O)C1=C(C)N=c2s/c(=C/c3cccc([N+](=O)[O-])c3O)c(=O)n2C1c1ccc(OC)cc1OC (stereo not given)	-2	-55*	-55*	-21	-17
COC(=O)c1ccccc1NC(=O)NC1CCN(Cc2ccccc2)CC1	-11	nt	-93*	-33	-1
Cc1ccc2nc(Cl)c3nnnn3c2c1	8	-1	-109*	-6	-3
COc1ccc(CCNC(=O)CSc2nc3sc(C(=O)O)c(C)c3c(=O)[nH]2)cc1OC	-5	-71*	-11	-2	0
Cc1c(C#N)c(N)nc2c3c(sc12)NC(=O)CC3c1ccc(F)cc1 (stereo not given)	17	0	50	3	-6
CCCCC1=CC2=C(c3ccco3)C(=O)C(C)(OC(=O)c3ccc(OC)cc3)C(=O)C2=CN1CCCCO (stereo not given)	10	-29	-24	14	-9
Clc1ccc2c(Cl)c3c(nc2c1)CCCC3	0	nt	nt	nt	nt
O=C(Cn1nc(-c2ccco2)ccc1=O)Nc1ccccc1C(F)(F)F	-1	nt	nt	nt	nt
Cc1ccc(C(=O)c2cc([N+](=O)[O-])ccc2N2CCCCC2)c(C)c1	-4	16	-56*	-11	-1
CCCCCCCCCS(=O)(=O)N/N=C/c1ccc([N+](=O)[O-])cc1	11	nt	nt	nt	nt
CCN1C(=O)c2ccccc2S(=O)c2ccc(C(=O)NCCN(CC(C)C)CC(C)C)cc21 (stereo not given)	-1	-4	-65*	-21	4

Screens as filed in PubChem BioAssay.
